This is an account of results in ChEMBL document CHEMBL4888484, “Replenishing the malaria drug discovery pipeline: Screening and hit evaluation of the MMV Hit Generation Library 1 (HGL1) against asexual blood stage Plasmodium falciparum ,using a nano luciferase reporter read-out” (2022).

The whole screen tested about 150,000 compounds, of which about 540 (0.36%) showed an effect of 50% or more. This is one part of a sample in which strong results are shown more often than they occur.

The subject of this experiment is Plasmodium falciparum. Nature of the experiment: Primary screen in NF54 nanoGlo assay, in single point, at 2uM, 72h; a lower Z score goes with more inhibition. It is filed as functional, Erythrocyte. The conditions noted are these: timepoint 72 hour.
`CCCc1nc(NC[C@H]2CC[C@H](CO)CC2)no1`: the % Inhibition (commonly the change of the read-out against control, counted positive when it falls) was -12% and the Z score is 1.18.

With `C[C@@H](C1CC1)N(C1CC1)S(=O)(=O)c1cccc2c1N=S=N2`, the “% Inhibition” value is listed as 38% and the Z score is listed as -0.53.

On to `CCc1cnc(Cn2nc(-c3ccccc3)cc(C(F)(F)F)c2=O)o1`, for which the “% Inhibition” value is -6% and the Z score was determined as 0.55.

For the compound `Cc1oc(C2CCN(C(=O)Nc3cccc(F)c3C)CC2)nc1C(=O)N1CCCC1`, the “% Inhibition” value is recorded as -3% and the Z score was found to be 0.55.

Regarding `Cn1nnc(C(=O)N2CCC(c3ccccc3)(N3CCCC3)CC2)n1`, the “% Inhibition” value is 7% and the Z score came out at -1.29.

With `Cc1ccc(-c2n[nH]c3c2cnc2ccc(C)cc23)cc1`, the “% Inhibition” value is on record as -5% and the Z score is reported as 0.82.

For `Cc1ccc(Cl)cc1N1CCN(C(=O)N2CCC(C)CC2)CC1`, the “% Inhibition” value was 0% and the Z score is -0.01.

In the case of `COc1ccc(C(=O)N[C@H]2CCOC3(CCOCC3)C2)c(C)c1`, the “% Inhibition” value amounted to 0% and the Z score is on record as 0.06.

Regarding `CC(C)C(=O)Nc1ccc(-c2cc(-c3ccc(NC(=O)C(C)C)cc3)nc(-c3ccncc3)n2)cc1`, the “% Inhibition” value is listed as 38% and the Z score was determined as -10.15.

For `CC(=O)N1CCC(N2CCC[C@H](C(=O)c3ccc4c5c(cccc35)CC4)C2)CC1`, the “% Inhibition” value is reported as -11% and the Z score is 1.6.

For the compound `CN1CCCN(c2ccc3ccc(F)cc3n2)CC1`, the “% Inhibition” value is on record as -5% and the Z score is listed as 0.48.

As to `COc1cc(C)c(-c2ccc(C(=O)N3CCCCCC3)cc2)cn1`, the “% Inhibition” value was determined as -10% and the Z score is given as 1.56.

On to `O[C@@H](CN1CCC(c2ccn[nH]2)CC1)C(F)(F)F`, for which the “% Inhibition” value was 27% and the Z score is listed as -3.09.

In the case of `O=C(Nc1[nH]c(=O)ncc1F)c1cccc2ccccc12`, the “% Inhibition” value stood at 85% and the Z score is recorded as -7.83.

Take `COC1CCCCC1NC(=O)Nc1cccc(-c2ncc(C)o2)c1` (configuration not stated): the “% Inhibition” value is recorded as -3% and the Z score was 0.66.

`FC(F)(F)c1ccc(-c2nc(Cn3ccnn3)co2)cc1`: the “% Inhibition” value amounted to 89% and the Z score was -0.03.

Regarding `C[C@H](NC(=O)c1cncc(O)c1)c1nncn1C`, the “% Inhibition” value is -4% and the Z score was 0.69.

As for `CCC(=O)N(Cc1ccc(-c2ccc(Cl)cc2)o1)[C@H]1CCS(=O)(=O)C1`, the “% Inhibition” value was 63% and the Z score is on record as -8.22.

Turning to `Cc1ccc([C@H]2C=NN(c3ccc(Br)cc3)C2=O)cc1`, the “% Inhibition” value is given as 76% and the Z score is reported as -2.14.

Regarding `COCCCN(Cc1ccco1)C[C@H](O)COC(C)(C)C`, the “% Inhibition” value was 2% and the Z score is -0.27.

As to `CC(C)c1ccc(-c2nc(CN3CCCCC3)cc(CN3CCCCC3)c2O)cc1`, the “% Inhibition” value turned out to be 96% and the Z score is reported as -15.06.

Consider `COc1cc2c(cc1-c1nccn1Cc1noc(C(C)C)n1)OCO2`, for which the “% Inhibition” value is reported as 5% and the Z score is recorded as -0.45.

In the case of `COc1cccc2c1Oc1c(c(=O)n(-c3ccccc3)n1CC(=O)Nc1cccc(F)c1)C2`, the “% Inhibition” value was -19% and the Z score is reported as 1.9.

Regarding `C[C@H](Nc1ccc(C#N)cn1)c1cccc(-n2cccn2)c1`, the “% Inhibition” value is recorded as 0% and the Z score is listed as 0.03.

Take `O=C(Nc1cccc2ccccc12)C1CCN(c2cc(-c3ccc(F)cc3)ncn2)CC1`: the “% Inhibition” value was determined as -2% and the Z score was 0.24.
